The text below walks through data of PubChem BioAssay (NCATS).

In test [1] the test system is 3D7. Put plainly: qHTS profiling for inhibitors of Plasmodium falciparum proliferation (AID 504749). Also: nearly all actives have a fitted effect of over 60% in size.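 As to activity, negative = inhibition: 0% = DMSO vehicle and full inhibition = artemisinin control.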 To be noted: P. falciparum in erythrocytes, SYBR Green DNA, 72 h; series mostly up to 28.7 µM. An outline of the steps: (§1)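 P. falciparum-infected erythrocytes (0.3% parasitemia, 2.5% hematocrit) incubated with compound 72 h at 37 C, 5% CO2. Parasite DNA detected by SYBR Green after lysis, overnight at room temperature; normalised to 0.29 uM artemisinin and DMSO.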
Background: In qHTS, concentration-response curves come from the screen itself.

In test [2] the test system is 7G8. Described as above. To be noted: P. falciparum in erythrocytes, SYBR Green DNA, 72 h; series mostly up to 28.7 µM. A digest of the protocol: as §1
Test [3] deals with CP191. The description is as above. Conditions: P. falciparum in erythrocytes, SYBR Green DNA, 72 h; series mostly up to 28.7 µM. A digest of the protocol:
as §1

The test system of test [4] is CP192. The test is described as above. Conditions: P. falciparum in erythrocytes, SYBR Green DNA, 72 h; series mostly up to 28.7 µM. An outline of the steps: as §1
The subject of test [5] is CP194. The description is as above. To be noted: P. falciparum in erythrocytes, SYBR Green DNA, 72 h; series mostly up to 28.7 µM. An outline of the steps:
as §1

For test [6], the system named is CP201. Described as above. To be noted: P. falciparum in erythrocytes, SYBR Green DNA, 72 h; series mostly up to 28.7 µM. A digest of the protocol: as §1
Test [7] relates to CP203. The test is described as above. Conditions: P. falciparum in erythrocytes, SYBR Green DNA, 72 h; series mostly up to 28.7 µM. A digest of the protocol:
as §1

Test [8] concerns CP211. The description is as above. Conditions: P. falciparum in erythrocytes, SYBR Green DNA, 72 h; series mostly up to 28.7 µM. A digest of the protocol: as §1
In test [9] the test system is CP215. Described as above. Conditions: P. falciparum in erythrocytes, SYBR Green DNA, 72 h; series mostly up to 28.7 µM. A digest of the protocol: as §1
Assay in test [10]: as above
Conditions: P. falciparum in erythrocytes, SYBR Green DNA, 72 h, at 28.7 µM (top of the series). An outline of the steps: as §1

The subject of test [11] is CP185. The test is described as above. To be noted: P. falciparum in erythrocytes, SYBR Green DNA, 72 h; series mostly up to 28.7 µM. An outline of the steps:
as §1

Test [12] has as its system AA1029. The description is as above. To be noted: P. falciparum in erythrocytes, SYBR Green DNA, 72 h; series mostly up to 28.7 µM. An outline of the steps:
as §1

For test [13], the system named is C2A. The description is as above. Conditions: P. falciparum in erythrocytes, SYBR Green DNA, 72 h; series mostly up to 28.7 µM. An outline of the steps: as §1
The subject of test [14] is AS120. The test is described as above. Conditions: P. falciparum in erythrocytes, SYBR Green DNA, 72 h; series mostly up to 28.7 µM. A digest of the protocol:
as §1

The test system of test [15] is ATS189. The description is as above. Conditions: P. falciparum in erythrocytes, SYBR Green DNA, 72 h; series mostly up to 28.7 µM. An outline of the steps:
as §1

Test [16] deals with ATS95. Described as above. To be noted: P. falciparum in erythrocytes, SYBR Green DNA, 72 h; series mostly up to 28.7 µM. A digest of the protocol:
as §1

The subject of test [17] is CP217. The test is described as above. To be noted: P. falciparum in erythrocytes, SYBR Green DNA, 72 h; series mostly up to 28.7 µM. An outline of the steps:
as §1

Records with an inconclusive call do not appear. Values without a mark were called inactive. The source made the active and inactive calls. Calls follow the shape of the dose curve; as a rule, active = well fitted inhibition curve with a large enough effect; inconclusive = small, poorly fitted or top-dose-only effect; inactive = flat fitted curve, though single readings scatter.
Potency is read from the fitted curve at half-maximal effect.

For `Nc1ccc(S(=O)(=O)Nc2ccc(Cl)nn2)cc1`, the Potency result in test [1], in [2], in test [4], in test [5], in [6] and in test [7] was “inactive” each time. The Potency entry in test [8] and in [9] was “inactive” in each case. Besides, the Potency in test [3] is 1.12 µM (active).
`CN1CCC[C@@H]1Cc1c[nH]c2ccc(CCS(=O)(=O)c3ccccc3)cc12`: the activity, negative = inhibition in [10] (parasite line A) was -0.0666%; in [10] (parasite line B), -10.1%. The Potency result in [1], in [11] and in [4] was “inactive” each time. Also, the Potency is 6.31 µM (active) in [2] and 5.01 µM (active) in [3].
With `[Cl][In]([Cl])[Cl]`, the activity, negative = inhibition in [10] (parasite line A) was -23.4%; in test [10] (parasite line B), -19.4%. Besides, the Potency in test [2] is 2 µM (active). In addition, the Potency entry in [12], in [13], in test [11], in [4], in test [5] and in test [6] was “inactive” in each case. The Potency entry in test [7] and in [8] was “inactive” each time.
With `Cc1c(Cl)cccc1Nc1ccccc1C(=O)O`, the activity, negative = inhibition in test [10] (parasite line A) is -2.73%; in test [10] (parasite line B), 8.76%. The Potency entry in [1], in test [12], in test [14], in test [15], in test [16] and in [13] was “inactive” in each case. In addition, the Potency entry in [11], in [3], in test [4], in test [5], in test [6] and in [7] was “inactive” throughout. The Potency entry in test [8], in [9] and in test [17] was “inactive” in each case.
Regarding `CSc1ccc2c(c1)N(CCC1CCCCN1C)c1ccccc1S2` (stereo unspecified), the Potency is 5.62 µM (active) in test [2], 10 µM (active) in test [12] and 11.2 µM (active) in [14]. Moreover, the Potency entry in test [6] and in test [8] was “inactive” throughout.
As for `CCOc1nc2cccc(C(=O)O)c2n1Cc1ccc(-c2ccccc2-c2nn[nH]n2)cc1`, the activity, negative = inhibition was -6.01% in [10] (parasite line A) and -13.6% in test [10] (parasite line B). Further, the Potency result in test [1], in [15], in [11], in [3], in test [4] and in test [6] was “inactive” in each case. Moreover, the Potency entry in test [8] was “inactive”. Moreover, in test [2], the Potency was 8.91 µM (active).
Consider `NC1CCN(c2cccc(Cl)n2)CC1`, for which the activity, negative = inhibition in test [10] (parasite line A) was 13.3%; in test [10] (parasite line B) it was 5.51%. The Potency result in test [1], in test [14], in test [15], in [16], in test [13] and in [11] was “inactive” in each case. Further, the Potency entry in test [3], in test [4], in test [5], in test [6], in test [8] and in [9] was “inactive” throughout. Also, the Potency result in [17] was “inactive”.
`CC1=C(CC(=O)O)c2cc(F)ccc2/C1=C\c1ccc(S(C)=O)cc1` (stereo unspecified): the activity, negative = inhibition in test [10] (parasite line A) is -3.64%; in [10] (parasite line B) it was -4.38%. In addition, the Potency result in [1], in test [12], in [14], in test [15], in test [16] and in test [13] was “inactive” throughout. For the same compound, the Potency entry in test [11], in [3], in test [4], in test [5], in test [6] and in test [7] was “inactive” in each case. For the same compound, the Potency entry in test [8], in test [9] and in test [17] was “inactive” in each case.
For `Cc1ccc(C(C)C)cc2c(C)ccc1-2`, the activity, negative = inhibition in [10] (parasite line A) was -17.3%; in test [10] (parasite line B), -20.9%. For the same compound, the Potency entry in test [1], in [12], in test [14], in test [15], in test [16] and in [13] was “inactive” throughout. Moreover, the Potency result in test [11], in test [3], in [4], in test [5], in test [6] and in [7] was “inactive” each time. Also, the Potency result in test [8] and in test [17] was “inactive” throughout.
For the compound `CNCCC(Oc1ccc(C(F)(F)F)cc1)c1ccccc1` (stereo unspecified), the activity, negative = inhibition in test [10] (parasite line A) was -5.44%; in [10] (parasite line B), -9.25%. In addition, the Potency entry in [1], in test [11], in test [4], in test [6], in [8] and in [17] was “inactive” throughout. The Potency in test [2] was 11.2 µM (active).
`O=C1NS(=O)(=O)c2ccccc21`: the activity, negative = inhibition in [10] (parasite line A) was 2.53%. Also, the Potency entry in test [1], in [2], in [12], in [14], in test [15] and in test [13] was “inactive” throughout. Besides, the Potency result in [11], in test [3], in test [4], in test [5], in test [6] and in test [8] was “inactive” in each case. The Potency result in test [9] and in test [17] was “inactive” in each case.
